According to PubChem BioAssay AID1863 (Southern Research Specialized Biocontainment Screening …, 2009):
The whole screen tested about 300,000 compounds, of which about 480 (0.16%) were called active.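 Rule for the calls: active = inhibition over 29.93%, a cutoff 3 SD above the screen mean, later confirmed by dose response; inconclusive = inhibition over 29.93% but no dose response follow-up; inactive = inhibition at most 29.93% or unconfirmed.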 Not all results are given here. Entries with a potency or affinity are not part of this list.

Experiment: PhoP-dependent GFP reporter repression – Salmonella Typhimurium, primary screen (AID 1863);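 note: 0% = low Mg2+ inducing control and 100% = high Mg2+ repressing control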
Details: S. Typhimurium PhoP-regulated promoter GFP reporter, 4 h; at 50 µM; stronger effect = higher value

inhibition, inactive:
CS(=O)(=O)N1CCc2ccc(NC(=O)C3CCCO3)cc2C1 (stereo unspecified) 4.89%
Cc1ccc(S(=O)(=O)/N=C(/c2ccc(F)cc2)N2CCOCC2)cc1 -3.33%
CCOC(=O)C1CCN(c2ncnc3nc[nH]c23)CC1 0.02%
Cc1ccc(OCCC(=O)OCC(=O)Nc2ccccc2)cc1 1.27%
O=C(N/N=C/c1cc([N+](=O)[O-])ccc1O)C1C2CCCCC21 (stereo unspecified) -0.31%
O=C(N/N=C/c1cc(Cl)ccc1O)c1ccc(Br)cc1 4.94%
O=C(N/N=C/c1coc2ccc(Cl)cc2c1=O)c1ccncc1 7.37%
O=C(N/N=C/c1coc2ccc(Cl)cc2c1=O)c1ccc(O)cc1 10.4%
O=C(N/N=C/c1cccnc1)c1cccc(Cl)c1 -1.41%
O=C(N/N=C/c1cc([N+](=O)[O-])ccc1O)C1CCCCC1 1.18%
CCOc1ccc(CN2CCC(n3nccc3NC(=O)c3ccccc3OC)CC2)cc1 -0.04%
CCCNC(=O)c1ccccc1NS(=O)(=O)c1ccc(OC)c(OC)c1 4.85%
CCc1cc(C(=O)N(CCCOC)c2c(N)n(Cc3ccccc3)c(=O)[nH]c2=O)sc1C -2.51%
CCOC(=O)C(C(=O)OCC)C(C(=O)OCC)N1CCOCC1 (stereo unspecified) 3.26%
CC1(C)NC(=O)N(CC(O)CN2C(=O)CCC2=O)C1=O (stereo unspecified) -6.24%
Cn1c2ccccc2c(=O)c2ccc(C#Cc3ccccn3)cc21 0.47%
COc1ccccc1N1CCN(C(c2ccccc2)c2nnnn2CCc2ccccc2)CC1 (stereo unspecified) 1.99%
Cc1cc(C)n(CCCNC(=O)Cn2nnnc2CN2C[C@@H](C)O[C@@H](C)C2)n1 0.46%
COc1ccccc1NS(=O)(=O)c1ccc(Cl)c(NC(=O)c2sc3cc(Cl)ccc3c2Cl)c1 5.27%
Cc1cc(SCC(=O)N/N=C/c2ccc(O)c(O)c2)c(C)cc1Br -9.61%
Cc1cc(SCC(=O)N/N=C/c2ccc(O)cc2O)c(C)cc1Br -6.96%
CCCCC(c1nnnn1C1CCCC1)N1CCN(C(=O)c2ccco2)CC1 (stereo unspecified) -4.03%
Cc1cc(C(=O)N/N=C/c2cc(Cl)cc([N+](=O)[O-])c2O)c2ccccc2n1 28.8%
Cc1cc(C(=O)N/N=C/c2cc([N+](=O)[O-])ccc2O)c2ccccc2n1 18.3%
O=C(Nc1ccccc1N1CCN(C(=O)c2ccc(Cl)cc2)CC1)c1cccc(F)c1 2.12%
Cc1ccc(S(=O)(=O)N2CCC(C(=O)NCCN3CCOCC3)CC2)cc1C -3.49%
O=C(c1ccc(Cl)cc1)c1ccc(Oc2cc(NN3CCCCC3)c([N+](=O)[O-])cc2[N+](=O)[O-])cc1 6.36%
CCOc1ccc(C2CC(=O)NC2=O)cc1 (stereo unspecified) 3.62%
O=C(NCc1nc(-c2ccc(Cl)cc2)no1)c1ccco1 -1.48%
O=C(O)c1ccc(N2C(=O)CC(N3C(=O)/C(=C/c4ccc(Cl)cc4)SC3=S)C2=O)cc1 (stereo unspecified) 16%
CN1CCN(C(=O)CCN2C(=O)/C(=C\c3ccc(Cl)cc3)SC2=S)CC1 -5.92%
Cc1cccc(C)c1NC(=O)CCCCCC1NC(=O)NC1C (stereo unspecified) 2.4%
Cc1nn(-c2ccccc2)c(N)c1Sc1ccc([N+](=O)[O-])cc1 0.62%
C=CCn1c(=NC(=O)CN2C(=O)CCC2=O)sc2cc(S(N)(=O)=O)ccc21 17%
CC1CCN(Cc2ccc(-c3nnn(CC(=O)Nc4ccccc4Cl)n3)cc2)CC1 -3.86%
COc1ccccc1N1CCN(C(=O)C(C)CS(=O)(=O)c2ccc3c(c2)NC(=O)CS3)CC1 (stereo unspecified) -8.13%
O=[N+]([O-])c1cc(-c2ccn[nH]2)ccc1Cl -3.78%
O=[N+]([O-])c1cccc(-c2ccn[nH]2)c1 -3.87%
Cc1cc(C(C)(C)C)ccc1OCCOCCN1CCCC1 3.82%
Cc1cc(C(C)(C)C)ccc1OCCN(C)C -7.47%
C[N+](C)(CCOc1ccccc1)Cc1ccccc1 (tested in a mixture with another compound) -8.86%
CC(C)(C)c1ccc(OCCNCc2ccccc2)cc1 -2.16%
Cc1ccccc1CSc1nnc(-c2ccncc2)n1C 1.82%
COc1ccccc1C(=O)NCCC(=O)NC(C)c1ccc(-n2ccnc2)cc1 (stereo unspecified) 9.9%
CCCCCC[N+](C)(C)CCSSCC[N+](C)(C)CCCCCC -6.44%
C[N+](C)(C)CCCCCC[N+](C)(C)C -9.93%
C[N+](C)(C)CCCCCCCCCC[N+](C)(C)C -6.25%
C#CC[N+](C)(C)CCCCCCCCCC 8.05%
CC1CCc2cc(F)cc3c(O)c(C(=O)NCCN(C)C)c(=O)n1c23 (stereo unspecified) 2.46%
CN1CCN(c2c(F)cc3c(=O)c(C(=O)O)cn4c3c2SCC4)CC1 -8.39%
CCN(CC)CCCNC(=O)c1c(O)c2cc(F)cc3c2n(c1=O)C(C)CC3 (stereo unspecified) 8.52%
O=C(c1cncc(Br)c1)N1CCN(S(=O)(=O)c2ccccc2C(F)(F)F)CC1 -1.26%
Cc1ccc(C(=O)N/C(=C\c2cccnc2)C(=O)N2CCCC2)cc1 -6.95%
Cc1ccc(C2=Nc3ccccc3NC(C)(c3ccc(C)o3)C2)o1 (stereo unspecified) -5.88%
Cc1nnsc1S(=O)c1ccc(Cl)c(Cl)c1 (stereo unspecified) 3.99%
N#Cc1ccccc1CSCCNC(=O)Cc1c(F)cccc1Cl -5.66%
COc1cccc(Cn2c(C3CC3)nc3ccc(NC(=O)c4ccco4)cc3c2=O)c1 -9.67%
Cc1ccc(-c2nn(-c3ccccc3)cc2CSC(=N)N)cc1 2.16%
OCc1cn(-c2ccccc2)nc1-c1ccc(-c2nn(-c3ccccc3)cc2CO)cc1 14.7%
OCc1cn(-c2ccccc2)nc1-c1ccc(Br)cc1 -1.5%
O=C(O)Cc1cn(-c2ccccc2)nc1-c1ccccc1 -1.05%
CC1=Nn2c(nc3sc4c(c3c2=O)CCCC4)SC1 -2.64%
Cc1cnc(NC(=O)c2ccncc2)s1 1.84%
C=CCOC(=O)C1=C[C@@H](c2ccc(Br)cc2)[C@H](CCCO)[C@@H](OCC)O1 -3.82%
COc1cc(NS(=O)(=O)c2ccc(NS(=O)(=O)c3ccc(C)cc3)cc2)nc(OC)n1 12.1%
COCC(=O)Nc1ccc(N2CCN(c3ccccc3)CC2)c(F)c1 21.5%
Cc1ccc(SCCc2ccc(C)nc2)cc1 9.59%
CCNC(=S)NNC(=O)c1ccccc1Cl 8.03%
COCCCNC(=S)NNC(=O)c1ccccn1 8.59%
C=CCOC(=O)C1=C(C)NC(SCC(=O)Nc2nccs2)=C(C#N)C1c1cccs1 (stereo unspecified) -14.1%
CCOC(=O)Cn1cnc2sc(C(=O)OC)c(C)c2c1=O -1.36%
O=C(Nc1ccccc1)Nc1ccc(F)c([N+](=O)[O-])c1 8.9%
O=C(CCS(=O)(=O)c1ccccc1)Nc1ncc([N+](=O)[O-])s1 11.2%
O=C(Nc1ccc(Cl)c(Cl)c1)Nc1ccccn1 8.31%
Cc1ccc(NC(=O)Nc2ccccc2)cc1[N+](=O)[O-] -2.21%
O=C(Nc1ccc(Cl)c(Cl)c1)Nc1ccccc1C(=O)O 4.95%
O=C(Nc1ncc([N+](=O)[O-])s1)c1ccccc1Br -1.22%
CCN(CC)P(=O)(c1ccccc1)c1c(C)nc2ccccn12 (stereo unspecified) -1.09%
CC12CCC(C(=O)NC3CCCC3)(CC1=O)C2(C)C (stereo unspecified) -12.7%
COc1ccc(-c2nnn(CC(=O)N(CC3CCCO3)C(C(=O)NC(C)(C)C)c3ccco3)n2)cc1OC (stereo unspecified) 2.77%
COCCCNC(=O)CN(c1cc(Cl)cc(Cl)c1)S(C)(=O)=O -4.71%
N#CCOc1nc(N2CCOCC2)nc(N2CCOCC2)n1 -1.4%
COc1ccc(CN(CC(=O)NCC2CCCO2)C(=O)CNS(=O)(=O)c2ccc(C)cc2)cc1 (stereo unspecified) -1.33%
CC(NC(=O)C1CCN(S(=O)(=O)c2ccc3nc4c(c(C(=O)O)c3c2)CCCC4)CC1)c1ccccc1 (stereo unspecified) -8.3%
CCN(CC)S(=O)(=O)c1ccc(OC)c(NS(=O)(=O)Cc2ccccc2)c1 6.46%
O=C(O)c1cccc(Nc2ncnc3sccc23)c1 -0.32%
COc1ccccc1N1CCN(CC(=O)c2c(C)[nH]c3cc(C)ccc23)CC1 -0.55%
CC(C)c1nnc(NC(=O)c2ccc(S(=O)(=O)N3CCOCC3)cc2)s1 -9.01%
O=C(NCCC1=CCCCC1)c1ccc2c(c1)N(Cc1ccccc1)C(=O)CS2 6.9%
CCn1c(/C=C/N(C)c2ccccc2)[n+](CC)c2ccc(Cl)cc21 -2.39%
CCOC(=O)c1ccc2c(c1)n(CC)c(/C=C/N(C)c1ccccc1)[n+]2CC -11%
COc1ccc(C(=O)N2CCN(Cc3ccccc3)CC2)cc1[N+](=O)[O-] -3.7%
O=C(NCCCn1ccnc1)c1ccc(Br)cc1 12.6%
Oc1c(Cl)cc(CN2CCCCC2)c2cccnc12 14.1%
O=C(Oc1ccc(Cl)c2cccnc12)c1ccco1 19.6%
Clc1cc2cccnc2c2ccccc12 2.15%
O=C(Oc1c(Cl)cc(Cl)c2cccnc12)c1cccs1 14.3%
Cc1ccc(S(=O)(=O)Nc2ccc(O)c3ncccc23)cc1 10.5%
Cc1ccc(S(=O)(=O)Nc2ccc(O)c3cccnc23)cc1 6.3%
O=c1oc2ccccc2c(O)c1Cc1cc(Cl)c2cccnc2c1O -10%
Oc1c(I)cc(I)c2cccnc12 -1.32%
